Potency, max response and outcome data for 37 compounds are collected here from PubChem BioAssay (NCATS).

Results filed as inconclusive are left out. Activity calls are given as the source filed them. Calls follow the shape of the dose curve; as a rule, active = well fitted inhibition curve with a large enough effect; inconclusive = small, poorly fitted or top-dose-only effect; inactive = flat fitted curve, though single readings scatter. Non-standard residues stand in square brackets, D forms with d. Residues, ends and D or L forms follow the SMILES beside them. *: point of attachment. Nva = CCC[C@H](N)C(=O)O; Cbz = O=C(OCc1ccccc1)*
% is scaled to controls: 0 for no effect and ±100 for the full control effect; potency is read from the fitted curve at half-maximal effect.

The experiment relates to HEK293. The experiment is described as follows: Cytotoxic Profiling of Annotated Libraries Using Quantitative High-Throughput Screening (AID 1296008). Also: nearly all actives have a fitted effect of over 60% in size. The conditions noted are these: Five cell lines viability, CellTiter-Glo ATP luminescence, 48-72 h; max response: hits give low values. Summed up: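 Compounds were pin-transferred onto cells and incubated 48 or 72 hr at 37 degree Celsius, 95% humidity. CellTiter-Glo was added, plates sat 10 min at room temperature, then ATP-coupled luminescence was imaged as the viability read-out.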
On the technique in general: Cellular ATP, detected with luciferase, serves as a proxy for viable cell number.
Regarding `CCc1nc(-c2cccc(C)c2)c(-c2ccnc(NC(=O)c3ccccc3)c2)s1`, the Potency is 14800 nM (active). With `C#C[C@]1(O)CC[C@@H]2[C@@H]3CCC4=CC(=O)CC[C@@H]4[C@H]3CC[C@@]21CC`, the max response is -8.15% (inactive). On to `Nc1ccc(C(=O)Nc2cccc(-c3nc(N4CCOCC4)c4oc5ncccc5c4n3)c2)cn1`, for which the Potency was 3260 nM (active). Consider `O=C(O)C=Cc1ccc(Cn2ccnc2)cc1`, for which the max response was -2.77% (inactive).

With `Cc1cnc(Nc2ccc(CN3CCOCC3)cc2)nc1Nc1cccc(S(=O)(=O)NC(C)(C)C)c1`, the Potency is 3660 nM (active). `COc1cc2c(cc1OC)[C@@H]1C(=O)c3ccc4c(c3O[C@@H]1CO2)C=CC(C)(C)O4`: the Potency was 52.6 nM (active). As for `Cc1cc(C(=O)NOCCO)c(Nc2ccc(I)cc2F)n(C)c1=O`, the max response is -3.43% (inactive). The same measure, in the same setting: with `O=C(Nc1ccc(Oc2ccnc3[nH]ccc23)c(F)c1)c1cccn(-c2ccc(F)cc2)c1=O` the figure was 2.79% (inactive).

For the compound `CCOC(=O)C1=C(C)NC(=S)NC1c1cccc(O)c1` (configuration not stated), the Potency is 13.2 nM (active). Still for that read-out and setting: with `N#Cc1ccc(COC[C@H]2O[C@@H](n3c(NCc4ccc(Cl)c(Cl)c4)nc4c(N)ncnc43)[C@@H](O)[C@@H]2O)cc1` the figure was 16600 nM (active); with `CN[C@@H]1C[C@H]2O[C@@](C)([C@H]1OC)n1c3ccccc3c3c4c(c5c6ccccc6n2c5c31)C(=O)N[C@H]4O`, 469 nM (active). Consider `CCN1CCN(C(=O)N[C@H](C(=O)N[C@@H]2C(=O)N3C(C(=O)O)=C(CSc4nnnn4C)CS[C@@H]23)c2ccc(O)cc2)C(=O)C1=O`, for which the result was inactive. For `CC(C)(N)c1ccc(-c2nc3ccccc3nc2-c2ccccc2)cc1`, the Potency was 59 nM (active). The same measure, in the same setting: with `CS[C@H]1SC[C@@H]2C(=O)N(C)[C@H](C(C)C)C(=O)OC[C@H](NC(=O)c3cnc4ccccc4n3)C(=O)N[C@H](C)C(=O)N(C)[C@@H]1C(=O)N(C)[C@H](C(C)C)C(=O)OC[C@H](NC(=O)c1cnc3ccccc3n1)C(=O)N[C@H](C)C(=O)N2C` the figure was 5.3 nM (active); with `CCOC(=O)N1CCN([N+]([O-])=NOc2ccc([N+](=O)[O-])cc2C#N)CC1`, 3320 nM (active); with `COc1cc2c(Nc3ccc(Cl)c(Cl)c3F)ncnc2cc1OCC1C[C@@H]2CN(C)C[C@H]2C1`, 4690 nM (active). Same read-out and setting: with `CO[C@@H]1[C@@H](O)[C@H](O)[C@@H](n2c3c(Cl)cccc3c3c4c(c5c6cccc(Cl)c6[nH]c5c32)C(=O)NC4=O)O[C@@H]1CO` the figure was 662 nM (active). Consider `CCOC(=O)[C@@H](N)Cc1ccc(-c2cc(O[C@H](c3ccc(Cl)cc3-n3ccc(C)n3)C(F)(F)F)nc(N)n2)cc1`, for which the max response was -5.12% (inactive). As for `COc1ccc(S(=O)(=O)Nc2cccnc2Nc2ccc(O)cc2)cc1`, the Potency was 935 nM (active). As for `CCN(CC)Cc1ccc2cc(COC(=O)Nc3ccc(C(=O)NO)cc3)ccc2c1`, the Potency was 418 nM (active). In the case of `c1cc(CN2CCCNCCNCCCNCC2)ccc1CN1CCCNCCNCCCNCC1`, the compound was classed as inactive. `CC(C)N1[N]C(=C2C=c3cc(O)ccc3=N2)c2c(N)ncnc21`: the Potency was 469 nM (active). Still for that read-out and setting: with `CCOc1cc2ncc(C#N)c(Nc3ccc(OCc4ccccn4)c(Cl)c3)c2cc1NC(=O)C=CCN(C)C` the figure was 3320 nM (active); with `C=C1C(=O)O[C@H]2[C@@H]1CCC(C)=CCC[C@@]1(C)O[C@@H]21`, 4180 nM (active). Regarding `COc1cccc2c1C(=O)c1c(O)c3c(c(O)c1C2=O)C[C@@](O)(C(=O)CO)C[C@H]3O[C@H]1C[C@H](N)[C@H](O)[C@H](C)O1`, the Potency is 59 nM (active). For `NC(=O)c1ncn([C@@H]2O[C@H](CO)[C@@H](O)[C@@H]2O)c1O`, the max response is 1.7% (inactive). The same measure, in the same setting: with `CCCCOc1ccc(C(=O)Nc2ccc(F)cc2F)cc1` the figure was 2.49% (inactive). Turning to `Nc1ncn([C@@H]2O[C@H](CO)[C@@H](O)[C@@H]2O)c(=O)n1`, the Potency was 4180 nM (active). Still for that read-out and setting: with `Cn1cc(CNCC2CCN(c3ncc(C(=O)NO)cn3)CC2)c2ccccc21` the figure was 187 nM (active). Regarding `N#CC(=C(O)c1ccc(Cl)cc1Cl)c1nc2cc(Cl)ccc2c(=O)[nH]1`, the max response was 1.08% (inactive). On to `c1cncc(CN2CCC(n3ncc4c(N5CCOCC5)nc(-c5ccc6[nH]ccc6c5)nc43)CC2)c1`, for which the Potency was 5800 nM (active). Still for that read-out and setting: with `COc1ccc(C=Cc2cc(OC)c(OC)c(OC)c2)cc1NC(=O)[C@H](N)CO` the figure was 3.7 nM (active); with `C[C@H]1O[C@H](O[C@H]2[C@H](O)[C@@H](O)[C@@H](O[C@H]3[C@H](O)[C@@H](O)C(O)O[C@H]3CO)O[C@H]2CO)[C@H](O)[C@@H](O)[C@H]1N[C@H]1C=C(CO)[C@@H](O)[C@H](O)[C@@H]1O` (some centres not stated), 9350 nM (active). On the same count and under the same terms, with `COc1cc(N2CCC(C(N)=O)CC2)ccc1Nc1nc(N)c(Cl)c(Nc2ccccc2S(=O)(=O)C(C)C)n1` the figure was 1480 nM (active); with `CCC[C@@H](C=O)NC(=O)[C@H](CC(C)C)NC(=O)[C@H](CC(C)C)NC(=O)OCc1ccccc1` (Cbz-Leu-Leu-[Nva]-aldehyde), 3720 nM (active).

With `CC(Cc1ccc(O)c(O)c1)(NN)C(=O)O` (configuration not stated), the max response was -17.2% (inactive). For the compound `C[C@H](NCc1ccc2c(c1)nc(NC(=O)c1ccc(-c3cn[nH]c3)s1)n2CCc1ccccc1)C(C)(C)C`, the Potency was 935 nM (active).
